# Shown are actives, neighbours in structure and some others; about 8.7% of the full set was active somewhere.
# BAZ2B inh = BAZ2B (human) inhibition | Potency, µM (doses to about 114 µM), for the others: top-dose activity change, negative = inhibition, most hits filed as inhibitors | AID 504333 | AlphaScreen BAZ2B-H3K14Ac peptide displacement | 360,000 tested, 4.4% active; note: % is set by controls: 0 for no effect and ±100 for the full control effect; nearly all actives have a fitted effect of over 60% in size
#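 Protein-peptide AlphaScreen: BAZ2B 50 nM, b-H3K14Ac 50 nM, 1x PBS pH 7.4 + 0.01% Tween-20. Preincubation 30 min RT; cpd 30 min RT (top 110 uM); beads 20 min RT, light-protected.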
# 12-LOX inh = ALOX12 (human) lipoxygenase inhibition. 580,000 tested, 1.1% active. purified 12hLO, xylenol orange hydroperoxide absorbance. P18054. Potency, µM (highest dose often 108 µM), inactives show at the highest dose activity change, negative = inhibition, actives largely listed as inhibitors; note: % is set by controls: 0 for no effect and ±100 for the full control effect
#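 Hydroperoxide product was detected by ferrous iron/xylenol orange as the 573 to 405 nm absorbance ratio. Arachidonic acid at 40 uM (final) was turned over for 30 min at room temperature by 150 nM human 12hLO, pH 7.0 Hepes buffer, after 15 min compound preincubation.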
# Sfp inh = blocks B. subtilis Sfp PPTase activity | Q9F4F7 | Biochemical Sfp PPTase activity, qHTS | Potency, µM, without a hit: largest response in the series, negative = inhibition, most hits filed as inhibitors | 310,000 tested, 3.5% active | AID 1490;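 note: the enzyme is Sfp with the accession as filed and its product quenches rhodamine fluorescence; 0% = enzyme reaction without inhibitor and -100% = no enzyme wells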
#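 Fluorescence-quenching assay: 15 nM Sfp-PPTase preincubated 15 min at room temperature with compound, then 5 uM rhodamine-CoA and 12.5 uM BHQ-2-labelled YbbR peptide added. Fluorescence (ex 525/em 598 nm) read at start and after 30 min; difference gives rate.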
# HP1b chromo inh = blocks HP1-beta chromodomain binding to methylated histone tails; AlphaScreen HP1-beta / biotin-H3K9me3 peptide binding; Potency, µM (top dose mostly 114 µM), inactives show at the highest dose activity change, negative = inhibition, most hits filed as inhibitors; P83916; 390,000 tested, 0.56% active; note: nearly all actives have a fitted effect of over 70% in size
# Target sequence (P83916 whole entry, looked up): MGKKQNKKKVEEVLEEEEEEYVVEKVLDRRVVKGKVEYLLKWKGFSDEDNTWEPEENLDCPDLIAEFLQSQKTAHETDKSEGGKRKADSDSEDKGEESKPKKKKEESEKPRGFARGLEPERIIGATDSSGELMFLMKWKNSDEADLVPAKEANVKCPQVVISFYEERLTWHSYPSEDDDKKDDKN
#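 Compound inhibition of the preformed complex between 50 nM HP1-beta and 50 nM biotinylated H3K9me3 peptide was read by AlphaScreen. Buffer was PBS pH 7.4 with 0.01% Tween-20. Incubations ran 30 min at room temperature, with 10 ug/mL donor/acceptor beads.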
# G9a inh = blocks human histone lysine methyltransferase G9a; Q96KQ7; G9a H3K9 monomethylation, AlphaScreen, 2 h; Potency, µM (series often up to 102 µM), for inactives: at the highest dose activity, negative = inhibition, usual class: inhibitors; 350,000 tested, 8.8% active; AID 504332; note: % is set by controls: 0 for no effect and ±100 for the full control effect; nearly all actives have a fitted effect of over 75% in size
# Target sequence (Q96KQ7 913-1193 limits assumed): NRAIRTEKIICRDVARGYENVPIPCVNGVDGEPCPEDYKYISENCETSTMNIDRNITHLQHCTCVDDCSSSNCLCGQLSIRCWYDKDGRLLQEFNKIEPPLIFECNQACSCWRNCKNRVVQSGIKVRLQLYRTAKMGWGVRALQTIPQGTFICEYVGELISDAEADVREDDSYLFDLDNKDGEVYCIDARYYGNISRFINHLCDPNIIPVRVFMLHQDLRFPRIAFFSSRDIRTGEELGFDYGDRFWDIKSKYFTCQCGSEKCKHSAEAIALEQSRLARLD
#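 Using a bead-based AlphaScreen, monomethylated H3K9 product from 2 h room-temperature reactions (G9a 20 nM, peptide 500 nM, SAM 20 uM) was detected with 0.5 ug/mL rabbit anti-H3K9me1 antibody.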
# JMJD2A Tudor inh = inhibitors of human JMJD2A Tudor domain; O75164; AlphaScreen JMJD2A-Tudor / H3K4me3 peptide binding; Potency, µM (titrated, usually from 114 µM), inactives show top-dose activity change, negative = inhibition, actives largely listed as inhibitors; 390,000 tested, 4.4% active; note: % is set by controls: 0 for no effect and ±100 for the full control effect; nearly all actives have a fitted effect of over 50% in size
# Numbers without * were called inactive; ? = inconclusive; . = not tested or not shown; [ ] = another dose, or the depositor's remark. Calls come from the whole dose curve; as a rule, active = well fitted curve in the direction sought with a large enough effect; inconclusive = small, poorly fitted or top-dose-only effect, or another doubt; inactive = no such curve, though single readings can be large; an effect the other way counts as inactive or inconclusive. Potency is the fitted concentration of half-maximal effect.
SMILES,BAZ2B inh,12-LOX inh,Sfp inh,HP1b chromo inh,G9a inh,JMJD2A Tudor inh
CC(=O)N1CCC(C(=O)N2CCN(c3cccc(Cl)c3)CC2)CC1,.,0%,.,.,.,.
COc1ccccc1C(=O)NNC(=S)Nc1ccccc1,5%,-11%,28%,28%,28µM*,-7%
COc1ccc(CCNC(=O)c2cc(=O)n(C)c(=O)n2C)cc1OC,-14%,-2%,0%,12%,5%[59 µM],-7%
OC(CN1CCN(Cc2ccccc2)CC1)Cn1c2ccccc2c2ccccc21 (centres undefined),?,?,3%,?,?,?
O=c1c2ccccc2[nH]c(=S)n1CCc1ccccc1,6%,-3%,19%,45%,17%[59 µM],-2%
O=C(Nc1ccc(-c2nc3ccccc3o2)c(O)c1)c1ccccc1I,.,0%,.,.,.,.
Cc1ccsc1C(=O)N1CCc2n[nH]c(=O)n2CC1,.,29%,.,.,.,.
CCOc1ccc2c(n1)CCN(C(=O)Cc1ccc(C)cc1)C2,.,-6%,.,.,.,.
O=C(NC(=S)Nc1ccc(-c2ccc(CO)o2)cc1)c1cccs1,.,.,8.9µM*,-14%[57 µM],?,-10%
COCCSc1nnc(NC(=O)C2CC(=O)N(c3ccc(OC)cc3)C2)s1 (centres undefined),-12%,6%,29%,42%,17%[59 µM],0%
CN(C)CCN=Cc1c(O)n(Cc2ccccc2)c(=O)c2ccccc12,-32%,7%,-1%,-6%,56µM*,-22%
CCN(c1cccc(C)c1)S(=O)(=O)c1nnc(NC(=O)c2cccs2)s1,3.5µM*,-8%,.,?,3.2µM*,?
Cc1noc(NS(=O)(=O)c2ccc(NC(=O)CSc3nc4c(cc3C#N)CCC4)cc2)c1C,?,-17%,50µM*,-1%,7.1µM*,25µM*
O=c1c(/C=N/Nc2ccccc2)c(Sc2nnnn2-c2ccccc2)nc2ccccn12,7%,-27%,6%,9%,-13%[12.7 µM],-15%
O=C(OCc1nc2ccccc2[n+]([O-])c1C(=O)c1ccccc1)c1cccs1,?,?,-8%,-18%,?,79µM*
COC(=O)[C@@H](Cc1cccnc1)NC(=O)[C@H]1CN(C(=O)c2cccnc2)CCN1C(=O)C1CCCCC1,.,7%,.,.,.,.
CNC[C@H](Cc1ccccc1)NC[C@@H](Cc1cccc2ccccc12)NCCc1ccc(C)cc1,?,?,50µM*,6%,?,?
Cc1cccc(C(=O)NCC(=O)N2CCCC2c2ccccc2)c1 (centres undefined),.,18%,.,.,.,.
CCOC(=O)/C=C/S(=O)(=O)c1ccc(NC(C)=O)cc1,16%,0%,40µM*,-1%,25µM*,-23%
COC[C@@H]1CN(c2cnccn2)C[C@H]1C(=O)NCc1ccccc1F,.,52%,.,.,.,.
COc1ccc2c(c1)c1ncn(Cc3ccco3)c(=O)c1n2C,56%,-9%,18µM*,29%,1%[0.501 µM],-20%[57.1 µM]
S=C(Cc1ccccc1)NCCc1ccccc1,16%,-18%,.,62%,0%[2.33 µM],9%
CCc1nnc(NS(=O)(=O)c2ccc(N=Cc3c(C)[nH]n(-c4ccc(C)c(C)c4)c3=O)cc2)s1,50µM*,-11%,-14%,-8%,-49%,-31%
CC(C)C(=O)NC(=S)Nc1sc2c(c1C(N)=O)CCCC2,-27%,?,?,?,4µM*,?
Cc1nc(S/C(=C/c2ccc(-c3ccc(Cl)cc3)o2)C(=O)O)n[nH]1,9%,116%,?,2%,-3%[59 µM],-22%
SMILES,BAZ2B inh,12-LOX inh,Sfp inh,HP1b chromo inh,G9a inh,JMJD2A Tudor inh
C/C(=N\NC(=O)c1cccnc1)c1nnn(-c2nonc2N)c1C,-11%,13%,6%,75%,50µM*,-17%
CC(C)Cn1c(Oc2ccc(Cl)cc2)nc2c1c(=O)n(C)c(=O)n2C,.,-24%,.,.,.,.
Cc1ccc(N2CCN(C(=S)c3ccc(-c4cccc([N+](=O)[O-])c4)o3)CC2)cc1,?,?,14µM*,?,8.9µM*,?
NC(=O)C[C@H](N)c1cn([C@@H](CC(N)=O)C(=O)N2CCNCC2)nn1,?,-7%,.,-4%,-15%[2.33 µM],79µM*
Cc1cccc(C)c1OCc1cn(CC(=O)c2ccc(O)cc2)nn1,.,?,.,15%,.,89µM*
CCn1c(C)[n+](CC)c2ccc(C(=O)N(C)c3ccccc3)cc21,-27%,?,-7%,30%,35µM*,-1%
Cc1ccc(C(=O)C=Cc2ccc3c(c2)OCO3)c(C)c1,.,-2%,.,.,.,.
Cc1ccc(C2C(C#N)=C(N)Oc3n[nH]c(-c4cccnc4)c32)o1 (centres undefined),?,-9%,4%,31%,79µM*,-8%
Cn1nnc(NC(=S)NC(=O)c2cccc3ccccc23)n1,-38%,0.63µM*,35µM*,-17%[57 µM],7.9µM*,2.8µM*
COc1ccccc1NC(=O)c1c(NC(=O)COc2ccccc2)sc2c1CCCCC2,7%,-12%,.,72%,12%[59 µM],-4%
CCC(C(=O)NCc1ccc(OC)cc1)c1ccccc1 (centres undefined),.,13%,.,.,.,.
COc1cc(OC)cc(C(=O)Nc2ccc3oc(-c4cc(OC)c(OC)c(OC)c4)nc3c2)c1,.,40%,.,.,.,.
CC1=NN(Cc2ccccc2)C(=O)/C1=C\c1ccc(N(C)C)cc1,10µM*,0%,5%,?,11µM*,?
N#CCCN1CCN(C(=S)c2ccc(-c3cc(Cl)ccc3Cl)o2)CC1,?,-8%,-14%,?,18µM*,40µM*
COc1cccc(NC(=O)CCS(=O)(=O)c2cc3c(cc2Cl)NC(=O)CO3)c1,-6%,-1%,3%,36%,.,21%
CC(C)C(=O)NC(=S)Nc1nnn(C)n1,56µM*,?,-90%,?,8.9µM*,1.1µM*
CCC1CCCCN1Cc1ccc(OC)c(C)c1C (centres undefined),?,?,-3%,28%,25µM*,-13%
Cc1cc(-c2cc3c(cn2)CN(CC2CCOCC2)CCN3)ccn1,.,3%[176 µM],.,.,.,.
CCOC(=O)c1c(C)[nH]c(C)c1S(=O)(=O)N1CCCC(C(=O)N2CCN(c3cc(C)ccc3C)CC2)C1 (centres undefined),45µM*,?,.,-21%,-33%[59 µM],?
CC(C)c1ccccc1NC(=O)c1cnccn1,-3%,1%,-4%,32%,-14%[12.7 µM],-8%
COc1ccc(OC)c(CN2CCN(C/C=C/c3ccccc3)CC2)c1,.,0%,.,.,.,.
COc1ccc(N2CCN(CCCNC(=O)C3(S(=O)(=O)c4ccc(Cl)cc4)CC3)CC2)cc1,?,.,-9%,?,?,50µM*
COc1cccc(NC(=O)c2nc(S(C)(=O)=O)ncc2Cl)c1,-17%,-21%,?,83%,35µM*,-5%
CC(C)(Cc1ccc(F)cc1)NC(=O)C1CCC(=O)N(Cc2ccccn2)C1 (centres undefined),.,-8%,.,.,.,.
Cc1ccc(-c2ccc(CCC(=O)O)n2Cc2ccco2)cc1,?,?,-18%,-6%,50µM*,?

# Compound activity from PubChem.
